From the supplement of paper PMC11732987, “Enantioselective OTUD7B fragment discovery through chemoproteomics screening and high-throughput optimisation” (Communications Chemistry, 2025)

Assays:
Test in all cases: log2 ratio of Biotin-Ahx-Ub-VS probe labelling (fragment/DMSO); higher = less target engagement (more negative = stronger competition), active = hit call of the paper (q ≤ 0.05, log2 ratio ≤ -1)
Conditions in all cases: compound concentration: 200 uM; treatment time: 3 h
USP42 = target: T1, USP42 (UniProt Q9H9J4)
T1 sequence (whole entry): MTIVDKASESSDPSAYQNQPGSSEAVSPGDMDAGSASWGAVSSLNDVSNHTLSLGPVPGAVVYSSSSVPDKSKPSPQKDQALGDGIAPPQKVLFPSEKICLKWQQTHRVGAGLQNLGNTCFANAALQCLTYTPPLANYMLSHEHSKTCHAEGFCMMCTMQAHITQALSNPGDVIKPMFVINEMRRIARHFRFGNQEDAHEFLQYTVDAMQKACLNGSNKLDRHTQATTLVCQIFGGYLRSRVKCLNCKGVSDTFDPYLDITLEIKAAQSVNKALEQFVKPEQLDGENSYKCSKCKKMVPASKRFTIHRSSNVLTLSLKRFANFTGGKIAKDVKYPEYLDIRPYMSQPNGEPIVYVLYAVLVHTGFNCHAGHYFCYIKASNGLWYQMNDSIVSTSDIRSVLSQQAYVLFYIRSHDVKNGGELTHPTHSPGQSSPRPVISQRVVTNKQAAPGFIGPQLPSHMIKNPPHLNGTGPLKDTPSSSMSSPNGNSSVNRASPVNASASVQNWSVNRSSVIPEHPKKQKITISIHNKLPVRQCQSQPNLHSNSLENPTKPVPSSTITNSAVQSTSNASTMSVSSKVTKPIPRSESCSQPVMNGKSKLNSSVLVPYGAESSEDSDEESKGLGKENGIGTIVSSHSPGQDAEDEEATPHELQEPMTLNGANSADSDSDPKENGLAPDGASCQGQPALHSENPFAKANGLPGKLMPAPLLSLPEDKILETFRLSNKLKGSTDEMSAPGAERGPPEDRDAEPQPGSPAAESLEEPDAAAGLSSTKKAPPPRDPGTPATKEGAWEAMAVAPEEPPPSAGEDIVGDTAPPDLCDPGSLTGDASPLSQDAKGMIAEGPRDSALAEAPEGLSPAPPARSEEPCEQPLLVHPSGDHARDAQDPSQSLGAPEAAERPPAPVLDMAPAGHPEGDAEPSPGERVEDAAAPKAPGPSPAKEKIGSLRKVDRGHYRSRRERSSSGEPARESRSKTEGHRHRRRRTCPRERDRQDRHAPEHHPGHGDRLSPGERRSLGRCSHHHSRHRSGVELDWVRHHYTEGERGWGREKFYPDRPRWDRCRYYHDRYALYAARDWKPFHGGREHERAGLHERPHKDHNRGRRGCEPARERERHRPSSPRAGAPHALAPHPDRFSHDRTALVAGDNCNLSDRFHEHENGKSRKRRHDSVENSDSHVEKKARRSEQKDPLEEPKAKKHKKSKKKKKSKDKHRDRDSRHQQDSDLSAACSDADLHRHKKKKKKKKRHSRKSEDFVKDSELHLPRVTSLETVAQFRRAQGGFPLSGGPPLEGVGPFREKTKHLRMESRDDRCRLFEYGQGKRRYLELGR
Summary of the method: (§1)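 Triplicate samples of HEK293T lysate, 495 µg each, received fragment at 200 µM or vehicle for 3 h, followed by Biotin-Ahx-Ub-VS (0.5 µM final) for 1 h. After NeutrAvidin enrichment of labelled DUBs and LysC/trypsin digestion, peptides were run by diaPASEF LC-MS/MS. The values are average log2 fragment/vehicle ratios from global-median-normalised Spectronaut label-free quantities, tested by unpaired t-test on proteins having ≥2 unique peptides.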

USP46 = USP46 (UniProt P62068)
USP46, sequence (P62068 whole entry): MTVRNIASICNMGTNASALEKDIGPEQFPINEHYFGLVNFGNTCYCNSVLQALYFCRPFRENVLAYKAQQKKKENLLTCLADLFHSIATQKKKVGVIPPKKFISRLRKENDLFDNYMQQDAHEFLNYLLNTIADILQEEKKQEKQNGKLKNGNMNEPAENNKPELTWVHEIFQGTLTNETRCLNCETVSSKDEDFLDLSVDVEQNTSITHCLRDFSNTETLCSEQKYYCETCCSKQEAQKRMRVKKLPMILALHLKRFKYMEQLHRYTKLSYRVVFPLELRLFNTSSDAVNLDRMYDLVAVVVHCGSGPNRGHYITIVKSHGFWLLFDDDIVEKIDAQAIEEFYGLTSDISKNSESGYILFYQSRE
Summary of the method: as §1

USP47 = target: T2, USP47 (UniProt Q96K76)
T2 sequence (whole entry): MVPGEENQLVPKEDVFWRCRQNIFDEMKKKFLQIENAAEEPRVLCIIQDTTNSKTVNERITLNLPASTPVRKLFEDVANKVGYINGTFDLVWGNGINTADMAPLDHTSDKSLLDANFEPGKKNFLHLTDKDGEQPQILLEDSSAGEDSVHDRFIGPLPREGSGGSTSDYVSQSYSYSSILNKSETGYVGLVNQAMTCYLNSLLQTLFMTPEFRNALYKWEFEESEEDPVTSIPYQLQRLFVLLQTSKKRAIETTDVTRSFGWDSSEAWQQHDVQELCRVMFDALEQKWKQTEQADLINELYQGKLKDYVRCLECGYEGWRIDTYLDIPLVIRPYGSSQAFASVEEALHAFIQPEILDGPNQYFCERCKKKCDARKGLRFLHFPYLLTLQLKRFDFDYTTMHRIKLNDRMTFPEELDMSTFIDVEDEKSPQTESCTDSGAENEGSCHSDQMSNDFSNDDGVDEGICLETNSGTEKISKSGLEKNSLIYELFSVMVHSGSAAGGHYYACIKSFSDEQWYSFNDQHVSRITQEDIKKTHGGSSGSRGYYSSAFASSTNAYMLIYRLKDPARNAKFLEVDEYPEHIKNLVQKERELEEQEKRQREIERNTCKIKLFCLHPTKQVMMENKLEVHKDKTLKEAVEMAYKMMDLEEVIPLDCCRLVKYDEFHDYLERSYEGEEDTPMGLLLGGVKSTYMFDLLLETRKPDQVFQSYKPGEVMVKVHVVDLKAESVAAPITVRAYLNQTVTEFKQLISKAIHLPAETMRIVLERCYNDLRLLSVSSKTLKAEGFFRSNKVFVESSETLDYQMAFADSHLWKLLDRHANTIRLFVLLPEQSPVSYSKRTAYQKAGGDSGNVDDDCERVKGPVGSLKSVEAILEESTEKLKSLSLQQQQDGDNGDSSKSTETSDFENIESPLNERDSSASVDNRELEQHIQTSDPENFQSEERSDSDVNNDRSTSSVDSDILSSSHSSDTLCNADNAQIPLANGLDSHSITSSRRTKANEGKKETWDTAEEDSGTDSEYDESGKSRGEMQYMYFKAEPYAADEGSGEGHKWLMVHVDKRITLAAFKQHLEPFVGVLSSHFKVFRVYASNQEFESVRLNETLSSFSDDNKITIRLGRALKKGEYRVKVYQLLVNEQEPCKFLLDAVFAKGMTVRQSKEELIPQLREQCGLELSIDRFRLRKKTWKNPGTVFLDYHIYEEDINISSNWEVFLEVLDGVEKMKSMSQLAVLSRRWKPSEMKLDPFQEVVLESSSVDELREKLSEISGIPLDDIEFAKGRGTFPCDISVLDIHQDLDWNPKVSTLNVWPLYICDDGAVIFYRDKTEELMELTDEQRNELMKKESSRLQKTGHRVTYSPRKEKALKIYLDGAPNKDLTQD
Summary of the method: as §1

USP48 = target: T3, USP48 (UniProt Q86UV5)
T3 sequence (whole entry): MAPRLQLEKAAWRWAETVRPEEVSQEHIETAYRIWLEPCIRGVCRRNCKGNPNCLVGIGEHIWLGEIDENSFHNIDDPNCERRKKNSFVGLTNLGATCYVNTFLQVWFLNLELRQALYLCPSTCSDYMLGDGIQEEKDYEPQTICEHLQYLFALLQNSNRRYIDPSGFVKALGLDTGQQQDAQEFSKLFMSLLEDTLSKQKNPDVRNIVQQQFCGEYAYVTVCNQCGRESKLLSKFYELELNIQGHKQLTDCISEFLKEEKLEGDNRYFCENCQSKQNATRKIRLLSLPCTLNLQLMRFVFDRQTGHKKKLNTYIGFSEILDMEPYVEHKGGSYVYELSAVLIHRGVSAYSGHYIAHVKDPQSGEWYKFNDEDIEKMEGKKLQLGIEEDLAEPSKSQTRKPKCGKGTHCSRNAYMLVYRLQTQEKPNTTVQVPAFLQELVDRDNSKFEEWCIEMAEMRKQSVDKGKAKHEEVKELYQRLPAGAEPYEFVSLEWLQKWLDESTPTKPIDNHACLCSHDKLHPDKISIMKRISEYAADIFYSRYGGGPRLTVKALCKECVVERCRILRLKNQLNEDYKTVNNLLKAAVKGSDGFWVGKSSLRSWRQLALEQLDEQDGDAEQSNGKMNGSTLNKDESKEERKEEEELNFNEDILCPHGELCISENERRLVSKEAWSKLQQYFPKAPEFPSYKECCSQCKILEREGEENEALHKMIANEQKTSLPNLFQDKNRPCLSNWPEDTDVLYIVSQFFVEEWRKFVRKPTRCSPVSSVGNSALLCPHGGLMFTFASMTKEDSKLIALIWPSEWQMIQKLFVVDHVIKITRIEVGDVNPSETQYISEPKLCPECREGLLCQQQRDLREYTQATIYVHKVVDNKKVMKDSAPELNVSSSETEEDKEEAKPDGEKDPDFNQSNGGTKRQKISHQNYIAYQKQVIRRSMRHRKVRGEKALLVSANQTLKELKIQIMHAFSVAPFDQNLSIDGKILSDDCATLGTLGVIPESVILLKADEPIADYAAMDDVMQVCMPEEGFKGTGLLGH
Summary of the method: as §1

USP5 = target: T4, USP5 (UniProt P45974)
T4 sequence (whole entry): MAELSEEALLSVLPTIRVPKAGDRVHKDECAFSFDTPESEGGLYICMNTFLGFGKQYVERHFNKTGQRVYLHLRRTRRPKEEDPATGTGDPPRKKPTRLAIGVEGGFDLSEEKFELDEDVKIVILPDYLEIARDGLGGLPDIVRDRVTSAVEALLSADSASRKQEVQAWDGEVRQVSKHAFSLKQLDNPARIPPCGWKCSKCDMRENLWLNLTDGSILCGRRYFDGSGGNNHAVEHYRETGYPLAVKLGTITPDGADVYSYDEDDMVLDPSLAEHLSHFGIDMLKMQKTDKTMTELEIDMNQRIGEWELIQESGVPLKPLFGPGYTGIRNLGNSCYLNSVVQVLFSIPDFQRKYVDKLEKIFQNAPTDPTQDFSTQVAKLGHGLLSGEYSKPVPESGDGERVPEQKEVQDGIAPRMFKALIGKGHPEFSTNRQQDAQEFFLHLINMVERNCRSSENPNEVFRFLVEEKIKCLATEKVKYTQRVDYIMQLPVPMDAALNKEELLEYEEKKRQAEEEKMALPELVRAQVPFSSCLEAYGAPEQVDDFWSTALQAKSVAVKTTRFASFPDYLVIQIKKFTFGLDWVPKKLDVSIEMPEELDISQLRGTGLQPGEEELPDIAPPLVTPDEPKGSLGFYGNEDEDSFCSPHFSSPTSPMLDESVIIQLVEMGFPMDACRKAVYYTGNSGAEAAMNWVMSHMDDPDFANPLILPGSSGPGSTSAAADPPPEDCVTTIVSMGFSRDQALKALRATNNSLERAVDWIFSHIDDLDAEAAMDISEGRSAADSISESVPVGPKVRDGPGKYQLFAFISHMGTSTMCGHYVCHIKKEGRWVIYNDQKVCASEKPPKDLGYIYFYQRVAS
Summary of the method: as §1

USP54 = USP54 (UniProt Q70EL1)
USP54, sequence (Q70EL1 whole entry): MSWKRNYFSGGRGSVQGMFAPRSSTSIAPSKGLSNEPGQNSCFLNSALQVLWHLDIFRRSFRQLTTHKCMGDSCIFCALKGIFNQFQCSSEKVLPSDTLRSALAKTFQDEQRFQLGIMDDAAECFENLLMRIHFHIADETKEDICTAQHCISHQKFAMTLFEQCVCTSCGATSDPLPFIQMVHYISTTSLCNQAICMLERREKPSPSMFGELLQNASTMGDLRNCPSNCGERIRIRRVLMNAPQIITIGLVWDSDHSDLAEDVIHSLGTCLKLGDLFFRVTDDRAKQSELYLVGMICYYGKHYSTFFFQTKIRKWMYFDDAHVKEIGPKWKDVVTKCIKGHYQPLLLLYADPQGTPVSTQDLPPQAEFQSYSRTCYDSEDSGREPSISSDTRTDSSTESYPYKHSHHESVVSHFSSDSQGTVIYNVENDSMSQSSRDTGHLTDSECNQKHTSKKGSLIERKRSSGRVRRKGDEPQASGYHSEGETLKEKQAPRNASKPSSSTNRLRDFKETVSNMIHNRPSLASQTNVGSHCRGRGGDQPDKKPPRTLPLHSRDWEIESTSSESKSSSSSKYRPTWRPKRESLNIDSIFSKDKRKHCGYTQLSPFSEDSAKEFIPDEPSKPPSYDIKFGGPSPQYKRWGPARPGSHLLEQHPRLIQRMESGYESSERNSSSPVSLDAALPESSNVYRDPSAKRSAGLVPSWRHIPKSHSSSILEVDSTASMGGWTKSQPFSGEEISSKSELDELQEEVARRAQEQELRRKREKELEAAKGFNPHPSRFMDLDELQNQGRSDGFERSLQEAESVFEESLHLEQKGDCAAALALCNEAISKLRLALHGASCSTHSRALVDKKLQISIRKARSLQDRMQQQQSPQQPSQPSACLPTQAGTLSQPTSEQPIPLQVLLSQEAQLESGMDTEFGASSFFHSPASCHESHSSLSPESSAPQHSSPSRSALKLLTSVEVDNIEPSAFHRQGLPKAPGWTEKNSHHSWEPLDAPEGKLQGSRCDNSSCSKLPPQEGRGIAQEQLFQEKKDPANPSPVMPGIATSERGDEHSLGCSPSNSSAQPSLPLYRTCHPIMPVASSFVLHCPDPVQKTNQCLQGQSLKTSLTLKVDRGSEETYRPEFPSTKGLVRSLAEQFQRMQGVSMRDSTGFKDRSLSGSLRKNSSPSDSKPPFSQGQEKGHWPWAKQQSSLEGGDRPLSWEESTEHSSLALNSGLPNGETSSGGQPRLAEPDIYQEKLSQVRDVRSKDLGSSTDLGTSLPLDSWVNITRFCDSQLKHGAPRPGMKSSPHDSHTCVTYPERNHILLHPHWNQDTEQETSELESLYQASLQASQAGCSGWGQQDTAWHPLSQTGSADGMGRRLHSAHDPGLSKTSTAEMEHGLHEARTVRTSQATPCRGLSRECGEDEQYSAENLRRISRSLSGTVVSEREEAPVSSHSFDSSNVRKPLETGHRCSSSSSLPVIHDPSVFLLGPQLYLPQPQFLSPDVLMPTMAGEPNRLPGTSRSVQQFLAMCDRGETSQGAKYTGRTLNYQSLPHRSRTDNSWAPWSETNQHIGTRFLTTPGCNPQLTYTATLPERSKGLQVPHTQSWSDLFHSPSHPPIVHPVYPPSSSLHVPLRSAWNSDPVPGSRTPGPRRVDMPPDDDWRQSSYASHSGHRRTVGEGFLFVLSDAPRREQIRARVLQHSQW
Summary of the method: as §1

USP7 = USP7 (UniProt Q93009)
USP7, sequence (Q93009 whole entry, looked up): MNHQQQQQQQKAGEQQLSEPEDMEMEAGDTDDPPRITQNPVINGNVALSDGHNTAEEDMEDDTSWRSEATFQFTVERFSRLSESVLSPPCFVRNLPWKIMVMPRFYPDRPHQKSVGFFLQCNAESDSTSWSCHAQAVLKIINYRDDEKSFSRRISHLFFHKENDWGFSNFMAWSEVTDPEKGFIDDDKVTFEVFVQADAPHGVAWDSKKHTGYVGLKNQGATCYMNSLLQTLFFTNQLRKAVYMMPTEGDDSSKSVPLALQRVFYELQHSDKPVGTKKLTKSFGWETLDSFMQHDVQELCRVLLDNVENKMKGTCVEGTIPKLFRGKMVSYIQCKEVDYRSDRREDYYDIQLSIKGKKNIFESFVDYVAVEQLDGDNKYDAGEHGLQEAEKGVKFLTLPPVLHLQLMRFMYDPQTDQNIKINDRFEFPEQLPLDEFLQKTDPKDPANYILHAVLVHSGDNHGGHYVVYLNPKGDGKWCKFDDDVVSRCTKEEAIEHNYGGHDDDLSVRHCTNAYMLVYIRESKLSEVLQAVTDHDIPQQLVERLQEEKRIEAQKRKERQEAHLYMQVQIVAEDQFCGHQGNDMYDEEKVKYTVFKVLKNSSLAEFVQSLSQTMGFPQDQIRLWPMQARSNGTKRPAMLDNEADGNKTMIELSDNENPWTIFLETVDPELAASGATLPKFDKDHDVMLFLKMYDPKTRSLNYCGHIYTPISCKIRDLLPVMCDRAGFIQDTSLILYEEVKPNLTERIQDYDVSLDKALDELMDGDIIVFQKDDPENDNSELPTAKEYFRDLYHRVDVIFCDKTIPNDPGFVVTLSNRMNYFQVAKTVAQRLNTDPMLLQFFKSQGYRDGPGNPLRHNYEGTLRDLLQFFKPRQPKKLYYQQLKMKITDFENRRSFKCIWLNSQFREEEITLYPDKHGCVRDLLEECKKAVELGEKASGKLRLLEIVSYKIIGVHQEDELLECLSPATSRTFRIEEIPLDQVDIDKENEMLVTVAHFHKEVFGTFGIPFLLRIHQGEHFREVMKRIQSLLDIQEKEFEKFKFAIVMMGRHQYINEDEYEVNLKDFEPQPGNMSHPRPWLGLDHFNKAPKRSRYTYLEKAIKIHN
Summary of the method: as §1

USP8 = target: T5, USP8 (UniProt P40818)
T5 sequence (whole entry): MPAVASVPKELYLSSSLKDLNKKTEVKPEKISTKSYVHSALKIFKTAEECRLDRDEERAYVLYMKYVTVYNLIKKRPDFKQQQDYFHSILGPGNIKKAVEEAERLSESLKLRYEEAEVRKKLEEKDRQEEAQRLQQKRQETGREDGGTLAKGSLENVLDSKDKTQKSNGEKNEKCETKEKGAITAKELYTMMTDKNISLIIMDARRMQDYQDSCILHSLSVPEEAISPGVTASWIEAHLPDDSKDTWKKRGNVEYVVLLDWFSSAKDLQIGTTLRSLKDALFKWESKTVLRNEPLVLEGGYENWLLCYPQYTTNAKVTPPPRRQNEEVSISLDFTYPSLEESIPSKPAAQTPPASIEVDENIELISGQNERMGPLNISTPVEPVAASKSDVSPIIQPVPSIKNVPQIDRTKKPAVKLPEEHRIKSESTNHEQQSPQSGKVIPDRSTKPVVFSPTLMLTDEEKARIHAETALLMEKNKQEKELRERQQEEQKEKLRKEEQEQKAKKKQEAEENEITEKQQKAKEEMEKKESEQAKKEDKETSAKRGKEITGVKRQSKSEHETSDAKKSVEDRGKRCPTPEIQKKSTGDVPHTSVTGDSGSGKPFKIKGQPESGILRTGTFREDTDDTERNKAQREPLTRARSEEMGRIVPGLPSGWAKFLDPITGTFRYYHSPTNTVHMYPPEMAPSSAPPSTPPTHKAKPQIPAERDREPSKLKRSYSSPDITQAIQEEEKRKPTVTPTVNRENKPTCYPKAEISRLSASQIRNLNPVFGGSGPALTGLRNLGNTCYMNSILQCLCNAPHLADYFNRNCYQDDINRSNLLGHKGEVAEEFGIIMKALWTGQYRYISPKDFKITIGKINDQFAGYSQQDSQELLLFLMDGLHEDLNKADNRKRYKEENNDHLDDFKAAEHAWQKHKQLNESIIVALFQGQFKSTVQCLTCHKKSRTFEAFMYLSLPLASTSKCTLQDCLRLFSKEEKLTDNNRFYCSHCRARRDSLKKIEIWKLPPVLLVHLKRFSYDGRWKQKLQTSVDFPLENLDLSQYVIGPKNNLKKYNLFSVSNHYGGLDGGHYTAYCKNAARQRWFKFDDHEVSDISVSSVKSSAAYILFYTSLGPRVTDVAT
Summary of the method: as §1

USP9X = USP9X (UniProt Q93008)
Summary of the method: as §1

UniProt O00487 = target: UniProt O00487
UniProt O00487, sequence (O00487 whole entry): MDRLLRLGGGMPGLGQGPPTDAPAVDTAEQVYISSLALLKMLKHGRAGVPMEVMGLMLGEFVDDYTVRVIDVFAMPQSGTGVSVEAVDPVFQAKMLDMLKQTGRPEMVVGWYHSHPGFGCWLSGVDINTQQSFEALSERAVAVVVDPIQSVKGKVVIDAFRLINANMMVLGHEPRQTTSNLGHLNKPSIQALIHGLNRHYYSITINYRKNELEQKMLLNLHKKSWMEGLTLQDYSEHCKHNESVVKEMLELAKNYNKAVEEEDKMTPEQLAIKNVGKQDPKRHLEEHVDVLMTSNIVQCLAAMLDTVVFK
Summary of the method: as §1

Measured: log2 ratio of Biotin-Ahx-Ub-VS probe labelling

COc1ccc(CN(C)C(=O)CCl)cc1
inactive: USP42 0.294 | USP46 -0.0887 | USP47 -0.0389 | USP48 -0.604 | USP5 0.404 | USP54 0.256 | USP7 -0.907 | USP8 -0.448 | USP9X -0.178 | UniProt O00487 -0.0169
